Compounds with a hit are over-represented: about 9% of the library has one in this group of screens.
HPGD block: blocks human HPGD enzyme activity. P15428. purified HPGD, NADH fluorescence kinetic, PGE2 substrate. Potency, µM, most hits filed as inhibitors. hit rate 4.3% among 150,000. AID 894; active means well fitted inhibition curve with a large enough effect, not every such curve was filed as active; inconclusive means small, poorly fitted or top-dose-only effect, or another doubt; inactive means no such curve, though single readings can be large or run the other way
Target sequence (P15428 whole entry, looked up): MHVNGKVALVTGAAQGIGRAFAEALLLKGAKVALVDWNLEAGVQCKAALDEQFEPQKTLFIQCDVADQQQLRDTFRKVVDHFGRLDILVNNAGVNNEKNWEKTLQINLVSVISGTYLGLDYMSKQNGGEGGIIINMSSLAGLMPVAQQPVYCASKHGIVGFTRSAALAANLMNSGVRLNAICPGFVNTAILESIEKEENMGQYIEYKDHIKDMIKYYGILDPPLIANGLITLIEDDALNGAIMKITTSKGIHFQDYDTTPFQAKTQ
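NADH formation kinetics: reaction with 30 uM PGE2 and 1 mM NAD+ (final), 20 nM enzyme, Tris-HCl pH 8 with Tween 20, after 15 min compound preincubation at room temperature. Fluorescence change, last versus first of five reads.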
Lamin A splicing: modulators of lamin A splicing | hit rate 0.01% among 200,000 | AID 1487 | Potency, µM (highest dose often 46.1 µM), usual class: inhibitors | HeLa LMNA splicing GFP/RFP minigene ratio, 48 h; active means well fitted inhibition curve with a large enough effect in the signal ratio, with a control signal flat, not every such curve was filed as active; inconclusive means small, poorly fitted or top-dose-only effect, or effect the other way, or a change in a side signal; the % refers to the signal ratio
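Read-out is the ratio of GFP to DsRed2 object intensity, acquired by 488 nm laser-scanning cytometry on HeLa lamin A-EGFP minigene reporter cells. Compound incubation 48 hrs at 37 °C in Opti-MEM with 2% FBS; DMSO 0.5% final.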
IMPase Li cell: cell-permeable IMPase inhibitors with lithium potentiation | Potency, µM (highest dose often 59.4 µM), most hits filed as inhibitors | CHO-M1 cells, IP1 TR-FRET (IP-One), carbachol + lithium | AID 1457 | hit rate 0.35% among 210,000;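 further: IP1 builds up when IMPase is blocked and the TR-FRET signal falls; nearly all actives have a fitted effect of over 50% in size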
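CHO cells stably expressing M1 receptor (2000/well, cultured 16–30 h) treated 30 min at 37C with compound plus low lithium. Cytosolic IP1 by TR-FRET (665/620 ratio and 620 channel) after 10 min lysis; AC50 by Hill fit.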
ALDH1A1 inh: blocks purified human ALDH1A1 activity; Purified ALDH1A1, NADH fluorescence, propionaldehyde substrate; Potency, µM (top dose mostly 75.3 µM), usual class: inhibitors; hit rate 7.3% among 220,000; AID 1030; active means well fitted inhibition curve with a large enough effect, not every such curve was filed as active; inconclusive means small, poorly fitted or top-dose-only effect, or another doubt; inactive means no such curve, though single readings can be large or run the other way
Target sequence (P00352 whole entry, looked up): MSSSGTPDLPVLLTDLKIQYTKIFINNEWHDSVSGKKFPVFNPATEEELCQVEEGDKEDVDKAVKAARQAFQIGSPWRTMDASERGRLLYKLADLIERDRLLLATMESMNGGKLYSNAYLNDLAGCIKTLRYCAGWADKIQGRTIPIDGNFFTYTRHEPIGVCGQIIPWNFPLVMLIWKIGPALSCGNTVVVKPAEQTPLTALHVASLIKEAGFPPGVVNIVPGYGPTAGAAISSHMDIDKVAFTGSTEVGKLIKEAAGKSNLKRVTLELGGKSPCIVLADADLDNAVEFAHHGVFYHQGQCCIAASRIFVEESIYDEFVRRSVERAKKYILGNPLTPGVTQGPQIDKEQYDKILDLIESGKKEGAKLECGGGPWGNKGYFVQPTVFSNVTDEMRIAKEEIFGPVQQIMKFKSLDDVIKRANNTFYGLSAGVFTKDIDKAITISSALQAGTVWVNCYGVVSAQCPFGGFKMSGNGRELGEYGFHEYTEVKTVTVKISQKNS
Luc counter: blocks Kinase-Glo luciferase, a counter-screen artifact; Q27757; Kinase-Glo luciferase, ATP luminescence, 8 min; Potency, µM (top dose mostly 38.3 µM), usual class: inhibitors; hit rate 0.28% among 200,000; AID 1379; further: nearly all actives have a fitted effect of over 60% in size
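Recombinant Kinase-Glo luciferase, 10 uM ATP (linear range), luciferin; imidazole pH 7.2 / KCl / MgCl2 / Tween / BSA buffer; 8 min RT; luminescence.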
Of the large screens only hits and unclear results are named; the others gave an inactive call. Unless noted, the call rests on the fitted dose curve; in most records, active means well fitted curve in the direction sought with a large enough effect; inconclusive means small, poorly fitted or top-dose-only effect, or another doubt; inactive means no such curve, though single readings can be large; an effect the other way counts as inactive or inconclusive.

COc1cccc(-c2nc(NCC3CCCO3)c3ccccc3n2)c1O (stereo not drawn)	IMPase Li cell 14µM
CCN1C(=O)/C(=C\c2ccncc2)SC1=Nc1ccc(C)c(C)c1	ALDH1A1 inh inconclusive
COc1ccc(C)cc1-n1nnnc1SCC(=O)NC(=O)NCc1ccco1	ALDH1A1 inh 13µM
CN(c1ccc(OCC(=O)N2CCN(c3ccc(F)cc3)CC2)cc1)S(=O)(=O)c1cccs1	none (no result: HPGD block)
CCn1ncc(Br)c1C(=O)Nc1nccs1	HPGD block 25µM
COc1ccc(C(=O)NC(=O)Nc2cc(C)ccn2)cc1	ALDH1A1 inh 13µM (no result: HPGD block, IMPase Li cell, Luc counter)
Clc1ccc(CSc2nnc([C@@H]3CCCN3)o2)cc1Cl	none
Cc1noc(C)c1C(=O)NNc1ccc(C(C)C)cc1	ALDH1A1 inh 11µM (no result: HPGD block, Lamin A splicing, IMPase Li cell, Luc counter)
Cc1nc(-c2ccccc2)sc1-c1n[nH]c(=S)n1C	ALDH1A1 inh 25µM
COC(=O)C1CCN(c2ccc(Cl)nn2)CC1	none (no result: HPGD block, Lamin A splicing)
COc1ccc(NC(=O)CC(NCc2ccccn2)C(=O)O)cc1 (stereo not drawn)	none (no result: HPGD block)
CN(C)S(=O)(=O)c1cccc(NC(=O)COC(=O)c2ccc([N+](=O)[O-])o2)c1	ALDH1A1 inh 20µM
NS(=O)(=O)c1ccc(CCNC(=O)c2ccc(C#CC3(O)CCCCC3)cc2)cc1	none (no result: HPGD block, Lamin A splicing)
Fc1ccc(Nc2ccnc(-c3ccc4c(c3)OCO4)n2)cc1	Lamin A splicing inconclusive (no result: HPGD block, Luc counter)
COc1ccc(CCNC(=O)c2cnn(-c3ccc(F)cc3)c2C2CCN(C(=O)OC(C)(C)C)CC2)cc1OC	none (no result: HPGD block, IMPase Li cell, ALDH1A1 inh, Luc counter)
CCOC(=O)CSc1nc(=O)n2ccccc2n1	none (no result: HPGD block, Lamin A splicing)
CC(=O)c1sc2nc(C)cc(C)c2c1N	HPGD block inconclusive, ALDH1A1 inh inconclusive
O=S(=O)(/N=C(/Nc1ccccn1)c1ccccc1)c1ccccc1	none
O=C(CC1SC2=NCCN2C1=O)Nc1ccccc1 (stereo not drawn)	none
CCC1CN(C(=O)C2CCN(S(=O)(=O)c3c(C)noc3/C=C/c3ccc(C)cc3)CC2)c2cc(C)ccc2O1 (stereo not drawn)	none (no result: HPGD block, IMPase Li cell, ALDH1A1 inh, Luc counter)
COc1ccc(CNC(=O)Cn2c(=O)n3nc(-c4cccc(F)c4)nc3c3ccccc32)cc1OC	none (no result: HPGD block, IMPase Li cell, ALDH1A1 inh, Luc counter)
COc1ccc(N(C(=O)c2ccco2)S(=O)(=O)c2ccc(F)cc2)cc1	HPGD block 28µM
COCc1cc(C)nc2sc(C(=O)N3CCCC3)c(N)c12	HPGD block 2.5µM, ALDH1A1 inh inconclusive
Cc1[nH]c2ccccc2c1NC(=O)CN1CCN(Cc2ccc3c(c2)OCO3)CC1	none
O=C(Nc1ccc(N2CCOCC2)cc1)c1ccccc1SCC(=O)N1CCCC1	none (no result: HPGD block)
Cc1cc([N+](=O)[O-])c(C)c(Br)c1C	none (no result: Lamin A splicing)
CN(Cc1ccco1)c1nc(-c2ccccc2C(F)(F)F)nc2ccccc12	none (no result: HPGD block, Luc counter)
COc1ccc(OCc2nn3c(Cn4cnc5ccccc54)nnc3s2)cc1	HPGD block 14µM, Lamin A splicing inconclusive, ALDH1A1 inh 22µM
COC(=O)c1cn(NC(=O)Cc2c(F)cccc2Cl)c(=O)c2ccccc12	none (no result: HPGD block)
COC(=O)c1c(NC(=O)Cn2cnc([N+](=O)[O-])n2)sc2c1CCC(C)C2 (stereo not drawn)	HPGD block 11.2µM
CN(C(=O)CSc1nc2ccc(NC(=O)c3cccc(F)c3)cc2s1)c1ccccc1	none (no result: HPGD block, IMPase Li cell, ALDH1A1 inh, Luc counter)
COc1ccc(-n2ncc3c(NCc4cccs4)ncnc32)cc1	HPGD block inconclusive, ALDH1A1 inh inconclusive
CC(=O)C1=C(C)N(c2ccccc2)C(=O)C1(NS(=O)(=O)c1ccc(N)cc1)C(F)(F)F (stereo not drawn)	none (no result: HPGD block)
COc1ccc(CNC(=O)CSCc2c(F)cccc2Cl)cc1	ALDH1A1 inh 2.24µM (no result: HPGD block, Lamin A splicing)
CC(C)Oc1cccc(C(=O)NC(=S)Nc2ccccc2)c1	Lamin A splicing inconclusive, ALDH1A1 inh 10µM
Cc1cc(C(=O)Nc2ccc(N3CCOCC3)c(Cl)c2)c(C)o1	none (no result: HPGD block, IMPase Li cell, Luc counter)
COc1ccc(S(=O)(=O)N/N=C(/C)c2cccc(NC(=O)c3ccccc3Cl)c2)cc1	ALDH1A1 inh inconclusive
N#Cc1cccc(S(=O)(=O)NCC(=O)OCC(=O)c2ccc[nH]2)c1	none (no result: HPGD block, Lamin A splicing)
Cc1cc(C)nc(Sc2ccc(C=O)cc2[N+](=O)[O-])n1	ALDH1A1 inh 7.08µM (no result: HPGD block)
O=C(NC(=S)NNS(=O)(=O)c1ccc(Cl)cc1)c1cccnc1	ALDH1A1 inh 7.9µM (no result: HPGD block, Lamin A splicing)
Cc1nc2c(ccc3c([N+](=O)[O-])cccc32)c(C)c1C	ALDH1A1 inh inconclusive (no result: HPGD block, Lamin A splicing)
CCCCSc1nc2c(c(=O)[nH]1)CCC2	HPGD block 28µM
CC(C)Oc1cccc(C(=O)NC(=S)Nc2cccnc2)c1	ALDH1A1 inh inconclusive
Cc1nc2ccccc2nc1SCC(=O)c1ccccc1	Lamin A splicing inconclusive, ALDH1A1 inh 22µM
COc1ccc(N=C2S/C(=C\c3ccc(C)o3)C(=O)N2CC(C)C)cc1	ALDH1A1 inh 8.9µM
CC(C)(C)OC(=O)NCCc1nnc(SCC(=O)Nc2cccc(Cl)c2)o1	none
N#Cc1c(SCC(N)=O)nc(-c2ccccc2)c2c1CCCC2	Lamin A splicing inconclusive, ALDH1A1 inh 22µM
CC(C)COc1cccc(C(=O)NC(=S)Nc2cccc(NC(=O)c3ccccc3Cl)c2)c1	ALDH1A1 inh 10µM
COc1ccc(NC(=O)C(=O)NCC(c2cccnc2)N2CCc3ccccc3C2)cc1 (stereo not drawn)	Lamin A splicing 14.1µM (no result: HPGD block, IMPase Li cell, ALDH1A1 inh, Luc counter)
CCN(CC)S(=O)(=O)c1ccc(C(=O)NCc2n[nH]c(=S)n2Cc2ccccc2)cc1	ALDH1A1 inh 2.5µM
Cc1[nH]c2ccccc2c1NC(=O)CN1CCN(C(=O)c2ccco2)CC1	ALDH1A1 inh 6.3µM (no result: HPGD block, Lamin A splicing, IMPase Li cell, Luc counter)
O=C1NCCCc2c1no[n+]2[O-]	ALDH1A1 inh inconclusive
N#C/C(=C/c1ccc(F)cc1)C(N)=S	ALDH1A1 inh 25.1µM (no result: HPGD block, Lamin A splicing)
COc1ccc(C(=O)N2CCC(C(=O)Nc3ccccc3OC)CC2)cc1	none
NC1=NC(=O)S/C1=C\c1ccc(F)cc1	none (no result: HPGD block, Lamin A splicing)
C=Cc1ccc(CN2C(=O)N(c3ccc(C)c(C)c3)S(=O)(=O)c3ccccc32)cc1	none (no result: HPGD block, IMPase Li cell, ALDH1A1 inh, Luc counter)
COc1ccccc1N1CCN(C(=O)c2ccc(CS(=O)(=O)c3ccccc3OC)o2)CC1	Lamin A splicing inconclusive, IMPase Li cell inconclusive, ALDH1A1 inh 18µM
CCn1c(=O)cc(SCC(=O)N2CCC(C)CC2)c2ccccc21	HPGD block 5µM, ALDH1A1 inh 20µM
CCn1c(CNC(=O)c2ccccc2F)nnc1SCc1nc2ccccc2c(=O)[nH]1	Lamin A splicing inconclusive (no result: HPGD block)
COc1cccc(NC(=O)C2CCCN(S(=O)(=O)c3cn(C(C)C)cn3)C2)c1 (stereo not drawn)	none (no result: HPGD block, IMPase Li cell, ALDH1A1 inh, Luc counter)
COc1ccc(OC)c(/C=N/Nc2nncn2/N=C/c2cc(OC)ccc2OC)c1	Lamin A splicing inconclusive, ALDH1A1 inh inconclusive
CCCCCn1c(CN2CCN(c3cccc(Cl)c3)CC2)nc2c1c(=O)n(C)c(=O)n2C	Lamin A splicing inconclusive, ALDH1A1 inh 3.5µM
O=S(=O)(Nc1nc2ccccc2s1)c1cnc(Cl)c(Br)c1	ALDH1A1 inh 20µM (no result: HPGD block, Lamin A splicing, IMPase Li cell, Luc counter)

Screens (PubChem)
